Here are results for 100 compounds from PubChem BioAssay AID588719 (Southern Research Specialized Biocontainment Screening …, 2011).

About 920 (61%) of roughly 1,500 compounds were called active. The rule behind the calls is not given here. The set was probably picked from earlier hits. Some of the results follow. Entries with a potency or affinity are not part of this list.

This assay can be described thus: Vero 76 cell cytotoxicity, dose response, cytotoxicity control for VEEV inhibitor project (AID 588719). To be noted: Vero 76 cells viability, cytotoxicity counter-screen; series mostly up to 25 µM.
Take `CCN(CC)CCN(Cc1cc2ccc(C)cc2[nH]c1=O)C(=O)Nc1ccc(Cl)cc1`: the compound was classed as inactive.
In the case of `O=C(COc1cccc2ccccc12)Nc1ccc(Cl)cc1C(=O)O` it was “inactive”; in that of `CCN(CC)CCNC(=O)c1cc2cc(Br)ccc2s1`, “inactive”; in that of `CC(=O)Nc1cc[n+](CC(=O)c2cccc([N+](=O)[O-])c2)cc1`, “inactive”.
In the case of `Nc1ccc(C(=O)OCc2nc3cc4ccccc4cc3[nH]2)cc1` it was “inactive”; in that of `C[C@@H]1CN([C@H](C)CO)C(=O)CCCn2nncc2CO[C@@H]1CN(C)C(=O)c1cc(-c2ccccc2)on1`, “inactive”; in that of `COc1ccc(-c2onc(C)c2-c2ccc3c(c2)OCCO3)c(O)c1`, “inactive”.
As for `Cc1[nH]c2ccc(-c3nnc(SCC(=O)c4ccccc4F)o3)cc2c1C`, the entry is “inactive”.
As for `O=C(CCCN1C(=O)/C(=C\c2ccco2)SC1=S)Nc1ccc2ccccc2c1`, the result was inactive.
`CCOC(=O)c1c(NC(=O)C(C)Sc2cccc[n+]2[O-])sc2c1CCN(Cc1ccccc1)C2` (stereo not given): the result was inactive.
In the case of `Cc1nc2c(sc3nc(N4CCOCC4)c4c(c32)CC(C)(C)OC4)c(-c2ccccc2)c1C(=O)O` it was “inactive”.
As for `CC(C)CCOC(=O)C[N+](C)(C)CCOC1CC2CCC1(C)C2(C)C` (stereo not given), the entry is “inactive”.
As for `CC(Sc1nnc(Nc2ccccc2)s1)C(=O)Nc1nc(-c2ccccc2)cs1` (stereo not given), the entry is “inactive”.
Turning to `O=C1NC(=O)N(Cc2ccccc2)C(=O)/C1=C/C=C/c1ccco1`, the compound was classed as inactive.
In the case of `CCOC(=O)N1CCN(S(=O)(=O)c2ccc(C(=O)N(CCCN(C)C)c3nc4ccc(CC)cc4s3)cc2)CC1` it was “inactive”.
For `COc1ccccc1C1CCCN1Cc1nc(-c2ccc(C)s2)oc1C` (stereo not given), the compound was called inactive.
In the case of `NCCSc1c(-c2ccc(F)cc2)[nH]c2ccccc12` it was “inactive”; in that of `CSc1nnc2c3ccccc3n(CCc3ccccc3)c2n1`, “inactive”.
In the case of `CN(C)CC/C=C1/c2ccccc2Sc2ccc(Cl)cc21` it was “inactive”; in that of `CCCc1cc(C(=O)Nc2cnn(Cc3ccc(F)cc3)c2)no1`, “inactive”.
As for `COc1cc(C2C(C#N)=C(N)Oc3c2ccc2ccccc32)ccc1OCC(=O)Nc1ccc(C)cc1` (stereo not given), the entry is “inactive”.
With `COc1cccc(N2C(=O)/C(=C/c3ccc(C)o3)C(=O)NC2=S)c1`, the compound was classed as inactive.
As for `CNCCCC12CCC(c3ccccc31)c1ccccc12`, the entry is “inactive”; as for `Cc1ccccc1S(=O)(=O)N(C)C[C@H]1OCc2cnnn2CCCC(=O)N([C@H](C)CO)C[C@H]1C`, “inactive”.
As for `CCOc1ccccc1CNC(=O)c1cc2oc3ccccc3c2n1C`, the entry is “inactive”; as for `Cc1oc(C(C)(C)C)cc1-c1cc(NC(=O)c2ccc([N+](=O)[O-])cc2)n[nH]1`, “inactive”; as for `COc1ccc(C2(C)ON(c3ccccc3C(F)(F)F)C2=O)cc1` (stereo not given), “inactive”.
In the case of `COc1ccccc1[C@@]1(C)ON(c2ccccc2C(F)(F)F)C1=O` it was “inactive”; in that of `O=C(O)CCN1C(=O)/C(=C2\C(=O)N(Cc3ccc(F)cc3)c3ccccc32)SC1=S`, “inactive”.
Regarding `O=C(CCN1C(=O)/C(=C/c2ccccc2F)SC1=S)NCCc1ccc(O)cc1`, the call was inactive.
In the case of `COc1cc(NC(C)CCCN)c2nc(C)ccc2c1Oc1ccc(F)cc1` (stereo not given) it was “inactive”; in that of `O=c1c2ccccc2nc(-c2ccoc2)n1CCc1ccccc1`, “inactive”; in that of `CCc1[nH]nc(C(=O)NC2CCCc3c2cnn3-c2cc(C)cc(C)c2)c1C` (stereo not given), “inactive”.
In the case of `CCCCCCCCCCOC(=O)Cn1c(COc2cccc(OC)c2)[n+](C)c2ccccc21` it was “inactive”; in that of `COc1ccc(OCCn2c(C)nc3ccccc32)cc1`, “inactive”.
As for `O=C(CSC1=Nc2ccccc2C2CC=NN12)Nc1ccc2c(c1)OCO2` (stereo not given), the entry is “inactive”; as for `NC(=O)c1ccc(NC(=O)COC(=O)C2COc3ccccc3O2)cc1` (stereo not given), “inactive”.
As for `NS(=O)(=O)c1cccc(NC(=O)CN2C(=O)C(=O)N(Cc3ccccc3)C2=O)c1`, the compound was called inactive.
`C=CCn1c(SCC(=O)NNC(=O)Nc2cccc(Cl)c2)nnc1-c1ccccc1`: the result was inactive.
Consider `O=C(COC(=O)COc1ccccc1)Nc1ccc(Br)cc1F`, for which the call was inactive.
Take `CN(CCC#N)C(=O)COC(=O)c1ccc2[nH]c3c(c2c1)CCCC3`: the compound was classed as inactive.
In the case of `Cc1ccc([C@H]2C[C@H](n3cc(-c4ccc(F)cc4)nn3)[C@@H](O)CN2CC2CCCCC2)cc1` it was “inactive”.
On to `Cc1nc(-c2ccccc2)sc1C(=O)/C=C/c1ccccc1`, for which the compound was classed as inactive.
In the case of `O=C(Nc1ncc(Cc2ccccc2Cl)s1)C1CCCO1` (stereo not given) it was “inactive”; in that of `O=C1Nc2cc3c(cc2C1=O)sc1ccccc13`, “inactive”.
Turning to `O=C(C=Cc1cccs1)c1cccs1`, the outcome was inactive.
`Cc1nc(S/C(C(=O)O)=C2/C(=O)Nc3ccccc32)n[nH]1`: the call was inactive.
On to `CN1C[C@H](CNC(=O)OCc2ccccc2)C[C@@H]2c3cccc4c3c(cn4C)C[C@H]21`, for which the compound was classed as inactive.
In the case of `Cc1ccc2c(c1)cc(C(=O)NCc1ccccc1)n2C` it was “inactive”; in that of `CCn1c(O)c(/C=N/NC(=O)c2ccccc2)c(=O)[nH]c1=S`, “inactive”; in that of `COc1ccc(/C=N/NC(=O)c2cccnc2)cc1COc1ccc(NC(C)=O)cc1`, “inactive”.
In the case of `O=[N+]([O-])c1cccc(-c2c[n+]3c(n2-c2ccccc2)SCC3)c1` it was “inactive”; in that of `COc1cc(/C=C2/SC(=S)N(CCC(=O)N3CCN(C)CC3)C2=O)cc(OC)c1OC`, “inactive”.
With `COCCN(Cc1nc(-c2ccc(-c3ccccc3)cc2)oc1C)C(C)C`, the compound was classed as inactive.
As for `COc1cccc(NC(=S)N(CCCN2CCCC2)Cc2cccn2Cc2ccc(Cl)cc2)c1`, the entry is “inactive”; as for `O=C(Cc1c[nH]c2ccccc12)Nc1nnc(C2CC2)s1`, “inactive”.
In the case of `COc1ccc(NC(=O)[C@H](Cc2c[nH]c3ccccc23)NC(=O)[C@@H]2Cc3ccccc3CN2)cc1` it was “inactive”; in that of `O=C1C2CCCN2C(c2ccccc2)N1c1ccc(Cl)cc1` (stereo not given), “inactive”.
As for `CC(=O)c1c(C)cc(C)c(CSc2nc(C)cc(=O)[nH]2)c1C`, the entry is “inactive”; as for `CCc1ccc([C@@H]2C[C@H]3[C@@H](CN2S(=O)(=O)c2ccc(C)cc2)C(=O)C[C@@H](c2ccc(Cl)cc2)N3S(=O)(=O)c2ccccc2C)cc1`, “inactive”; as for `Cc1cc2nc(/N=C(\N)NC(=O)C(C)C)nc(C)c2cc1C`, “inactive”.
As for `O=c1c2ccccc2[nH]c(=S)n1CCCN1CCN(c2ccccc2)CC1`, the outcome was inactive.
In the case of `O=c1c2ccccc2[nH]c(=S)n1CCCN1CCN(c2ccccc2F)CC1`, the compound was called inactive.
In the case of `COc1ccc(S(=O)(=O)Nc2ccc3c(c2)C(=O)N([C@H](C)CO)C[C@H](C)[C@@H](CN(C)C(=O)Nc2ccc(C(F)(F)F)cc2)OCCCC[C@H](C)O3)cc1` it was “inactive”.
For the compound `c1ccc(CCNc2ccc3c(c2)Cc2ccccc2-3)nc1`, the compound was called inactive.
In the case of `Cc1cc2ccc3ccccc3c2cc1CN(C)C` it was “inactive”; in that of `Cc1cccc(C(=O)Nc2ccccc2SCC2CSc3nc4ccccc4c(=O)n32)c1` (stereo not given), “inactive”; in that of `O=C(CC1C(=O)NC2CCCCC2N1C(=O)c1ccc([N+](=O)[O-])cc1)Nc1ccccc1` (stereo not given), “inactive”.
Consider `CC(=O)C1C(N2CC2)CC2C3CCC4=CC(=O)CCC4(C)C3CCC21C` (stereo not given), for which the compound was called inactive.
As for `CN1CCN(/N=C/c2ccc(N(c3ccccc3)c3ccccc3)cc2)CC1`, the entry is “inactive”; as for `OC1(c2cccs2)CN(c2ccc(Br)cc2)C2=[N+]1CCCS2` (stereo not given), “inactive”; as for `Nc1ccccc1/C=C/c1ccccc1N`, “inactive”.
In the case of `CN(C)CCC(=O)C(Cc1ccccc1)c1ccccc1` (stereo not given) it was “inactive”; in that of `Cc1nn(-c2ccccc2)nc1C(=O)Nc1nnc(C(F)(F)F)s1`, “inactive”; in that of `CCCc1nnc(NC(=O)c2nc(S(=O)(=O)Cc3ccc(C)cc3)ncc2Cl)s1`, “inactive”.
As for `COc1ccccc1NC(=O)c1nc(S(=O)(=O)Cc2ccccc2)ncc1Cl`, the call was inactive.
Turning to `Cc1ccc(C)c(NS(=O)(=O)c2ccc(-n3cccn3)cc2)c1`, the compound was called inactive.
On to `Cc1ccccc1-c1n[nH]c(=S)n1/N=C/c1ccc(-c2ccccc2Br)o1`, for which the outcome was inactive.
As for `O=C(COC(=O)c1ccc(Br)o1)NCc1ccc(Cl)cc1`, the entry is “inactive”; as for `Cc1noc(C)c1NC(=O)N(C)C[C@H]1OCc2cnnn2CCCC(=O)N([C@H](C)CO)C[C@@H]1C`, “inactive”.
As for `CC(C)(C)C(=O)Nc1sc(-c2ccccc2)cc1C(=O)O`, the entry is “inactive”; as for `Nc1cc[n+](CC(=O)c2ccc3c(c2)OCCO3)cc1`, “inactive”.
As for `CN(C)c1ccc(C(=O)c2ccc(N(C)C)c3ccccc23)cc1`, the entry is “inactive”; as for `O=C(OCC(=O)N1CCOCC1)c1ccc2[nH]c3c(c2c1)CCCC3`, “inactive”; as for `COc1ccc(-n2c(O)c(C=NCCN(C)C)c(=O)[nH]c2=O)cc1`, “inactive”.
Take `O=C(Nc1ccc(N2CCCCC2)c(Cl)c1)c1cccnc1`: the outcome was inactive.
As for `Cc1c(O)c2ccccc2oc1=O`, the entry is “inactive”.
As for `CC1=C(C(=O)N2CCOCC2)CC(CC(=O)NC2CCCCC2)C(=O)N1Cc1ccc(C(C)(C)C)cc1` (stereo not given), the entry is “inactive”.
In the case of `COc1ccc(C2CC(=O)C3=C(C2)NC(C)=C(C#N)C3c2ccc(N(C)C)cc2)cc1` (stereo not given) it was “inactive”; in that of `CC(=O)/C(C#N)=C1\NC(=O)C(Cc2ccccc2)S1` (stereo not given), “inactive”; in that of `CCc1nc(CN2CCCC(C(=O)Nc3ccc(-c4cccc(OC)c4)cc3)C2)c(C)[nH]1` (stereo not given), “inactive”.
As to `COc1ccc(O)c(CN2CCCC(C(=O)Nc3cccc(-n4cccn4)c3)C2)c1` (stereo not given), the call was inactive.
As for `COc1ccc(-c2csc(NC(=S)NC(=O)c3cccs3)n2)cc1Br`, the entry is “inactive”.
For `CN(c1ccc(OCC(=O)Nc2ccccc2C(=O)O)cc1)S(=O)(=O)c1ccc(Cl)cc1`, the call was inactive.
In the case of `Cc1nn(Cc2c(Cl)cccc2Cl)c(C)c1NC(=O)c1cc(C(C)C)on1` it was “inactive”.
In the case of `O=c1[nH]c(SCc2nc3c(cnn3-c3ccccc3)c(=O)[nH]2)nc2ccccc12` it was “inactive”; in that of `CCN(CC)P(=O)(NC(=O)C(Cl)(Cl)Cl)N(CC)CC.[Cl-].[Cl-].[Cl-].[Nd+3]`, “inactive”; in that of `Cc1nc(/C(N)=N/OC(=O)c2ccccc2Cl)c(C(F)(F)F)o1`, “inactive”.
In the case of `C/C(N)=C(/C#N)C(=O)CSc1nnc(-c2ccc(OC(F)F)cc2)o1` it was “inactive”; in that of `COc1ccc(NC(=O)N(C)C[C@H]2Oc3cc(Br)ccc3S(=O)(=O)N([C@H](C)CO)C[C@@H]2C)cc1`, “inactive”.
